This is an account of results in PubChem BioAssay (Tox21).

A short description of experiment [1]: qHTS assay to identify small molecule antagonists of the estrogen related receptor (ERR) signaling pathway from Tox21 library - cell viability counter screen (AID 1224834). Also: nearly all actives have a fitted effect of over 30% in size. Also: potency is read from the fitted curve at half-maximal effect. In outline:
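Multiplexed viability counter screen in ERR cells: 17.5 h compound exposure at 37 C, CellTiter-Fluor added, 30 min at 37 C/5% CO2, fluorescence read.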
On the technique in general: In qHTS, concentration-response curves come from the screen itself.

Experiment [2] addresses Luciferin 4-monooxygenase (Photinus pyralis) (UniProt P08659). Kind of experiment: qHTS assay to identify small molecule inhibitors of firefly luciferase (AID 1224835). Also: nearly all actives have a fitted effect of over 25% in size. Also: potency is read from the fitted curve at half-maximal effect. In outline: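 Quantitative HTS format; KM concentrations of both substrates. Purified P. pyralis FLuc activity quantified from luminescence images.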
A short description of experiment [3]: qHTS assay to identify small molecule antagonists of the constitutive androstane receptor (CAR) signaling pathway - cell viability counter screen (AID 1224837). Also: nearly all actives have a fitted effect of over 45% in size. In outline:
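Read-out: CellTiter-Fluor fluorescence after 23 hr at 37 C/5% CO2. Cells: HepG2 double-stable for hCAR and CYP2B6-2.2kb. Compounds tested at 15 concentrations in the presence of CITCO, final concentration 50 nM.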

Experiment [4] can be described thus: qHTS assay to identify small molecule antagonists of the estrogen related receptor signaling pathway with the pleiotropic PPARgamma coactivator (PGC) from Tox21 10K library - cell viability counter screen (AID 1224840; active = well fitted cell-killing curve with a large enough effect in the repeat runs, not every such curve was filed as active; also: nearly all actives have a fitted effect of over 40% in size; also: potency is read from the fitted curve at half-maximal effect). In outline: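 Fluorescence read-out of CellTiter-Fluor viability reagent, added after cells had been exposed to compound in DMSO for 17.5 h at 37 C; 30 min development at 37 C/5% CO2. Cells: PGC/ERR line, 2,000/well.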

For experiment [5], the target named is Thyrotropin receptor (Homo sapiens) (UniProt P16473). Briefly: qHTS assay to identify small molecule agonists of the thyroid stimulating hormone receptor (TSHR) signaling pathway (AID 1224843; calls by dose curve; also: nearly all actives have a fitted effect of over 45% in size; also: potency is read from the fitted curve at half-maximal effect). In outline: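 Compounds are titrated over 15 concentrations, in triplicate, onto TSHR-HEK293 cells seeded at 800/well. Plates sit 30 min at room temperature before cAMP-d2 and anti-cAMP cryptate are added; signal is read after a further hour.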

Experiment [6] is described as follows: qHTS assay to identify small molecule agonists of the hypoxia (HIF-1) signaling pathway - cell viability counter screen (AID 1224844; calls by dose curve; also: nearly all actives have a fitted effect of over 50% in size; also: potency is read from the fitted curve at half-maximal effect). In outline: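 CellTiter-Glo luminescence read-out, 30 min RT, taken in the same wells as the beta-lactamase HRE reporter assay; HRE-bla ME-180 cells, 0.5% dialyzed FBS, 17 hr compound treatment at 37C, 5% CO2.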
Experiment [7] in a line: qHTS assay to identify small molecule agonists of H2AX (AID 1224845; active = well fitted activation curve with a large enough effect in the signal ratio in the repeat runs, not every such curve was filed as active; the % refers to the signal ratio). An outline of the steps:
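Wild-type CHO-K1 cells plated overnight, then exposed 3 hr at 37C to compounds at 15 concentrations (0.76% DMSO). Lysed, then HTRF anti-pH2AX(S139)-cryptate/anti-H2AX-d2 detection after 24 hr at room temperature; emissions 665 and 620 nm.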

A short description of experiment [8]: qHTS assay to identify small molecule agonists of H2AX - cell viability counter screen (AID 1224847; calls by dose curve; also: nearly all actives have a fitted effect of over 30% in size; also: potency is read from the fitted curve at half-maximal effect). In outline: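 Cells plated first: CHO-K1, 1000 per well in 10% FBS medium, incubated overnight at 37C. Then 15-point compound titration added (final DMSO 0.76%) for 3 hr. Finally CellTiter-Glo added and luminescence read.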
A short description of experiment [9]: qHTS RealTime-Glo MT Cell Viability Assay in HepG2 cells - 24 hour (AID 1224867). Also: nearly all actives have a fitted effect of over 50% in size. Also: potency is read from the fitted curve at half-maximal effect. In outline:
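HepG2 cells were seeded at 600 cells/well together with NanoLuc luciferase and a cell-permeant prosubstrate, preincubated 5 h at 37 C/5% CO2, then pin-dosed with compounds in DMSO. Nonlytic luminescence from viable cells was read at each time point.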

Experiment [10] can be described thus: qHTS RealTime-Glo MT Cell Viability Assay in HEK293 cells - 32 hour (AID 1224868). Also: nearly all actives have a fitted effect of over 50% in size. Also: potency is read from the fitted curve at half-maximal effect. In outline: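 HEK293 cells were seeded at 600 cells/well together with NanoLuc luciferase and cell-permeant prosubstrate, preincubated 5 h at 37 C/5% CO2, then given compound in DMSO by pintool. Luminescence from viable-cell prosubstrate reduction was read repeatedly over 40 h.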

Experiment [11] is described as follows: A CellTox Green Cytotoxicity Assay to monitor cytotoxicity in HEK293 cells - 0 hour (AID 1224869). Also: nearly all actives have a fitted effect of over 50% in size. An outline of the steps: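 Read-out: fluorescence of a cell-impermeant cyanine dye staining DNA of dead cells, proportional to cytotoxicity. HEK293, 600 cells/well with reagent, compound (23 nL DMSO) added after 5 h; reads at 0, 8, 16, 24, 32, 40 h.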
In experiment [12] the target is Nuclear receptor subfamily 1 group I member 3 (Homo sapiens) (UniProt Q14994). Briefly: qHTS assay to identify small molecule antagonists of the constitutive androstane receptor (CAR) signaling pathway (AID 1224838).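 Also: HepG2 cells stably expressing hCAR with CYP2B6 luciferase reporter stimulated by CITCO; nearly all actives have a fitted effect of over 40% in size.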 Also: potency is read from the fitted curve at half-maximal effect. In outline:
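Read-out: ONE-Glo luciferase luminescence after 30 min at room temperature. HepG2-CYP2B6-hCAR double-stable cells, compounds in 15-point titration plus 50 nM CITCO final, 24 h at 37 C/5% CO2.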

The target is the same in experiment [13]. Briefly: qHTS assay to identify small molecule agonists of the constitutive androstane receptor (CAR) signaling pathway (AID 1224839). Also: nearly all actives have a fitted effect of over 15% in size. Also: potency is read from the fitted curve at half-maximal effect.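 As to activation: HepG2 cells stably carrying human CAR and a CYP2B6 luciferase reporter.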 In outline:
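HepG2-CYP2B6-hCAR cells, 2500/well, 4 h pre-incubation; compounds 15 conc.; PK11195 0.75 uM final; 24 h, 37 C/5% CO2; ONE-Glo luciferase read.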

The nature of experiment [14]: qHTS assay to identify small molecule agonists of the hypoxia (HIF-1) signaling pathway (AID 1224846; active = well fitted activation curve with a large enough effect in the signal ratio in the repeat runs, not every such curve was filed as active; the % refers to the signal ratio). An outline of the steps: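 Beta-lactamase FRET read-out (CCF4-AM substrate) from ME-180 cells carrying an HRE-driven bla reporter, after 17 hrs compound exposure at 37C/5% CO2. Cells were seeded at 2,000 per well in 0.5% dialyzed FBS medium and preincubated 5 hrs.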

Experiment [15] can be described thus: qHTS assay to identify small molecule antagonists of the estrogen related receptor signaling pathway with the pleiotropic PPARgamma coactivator (PGC) from Tox21 10K library (AID 1224841; call rule not given here; also: potency is read from the fitted curve at half-maximal effect). In outline: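 Luminescence read-out (One-Glo luciferase reagent, 30 min at room temperature) from PGC/ERR cells exposed to DMSO-dissolved test compounds for 18 h at 37 C; cells, 2,000 per well, had been preincubated 6 h before compound transfer.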

The nature of experiment [16]: qHTS assay to identify small molecule agonists of the estrogen related receptor signaling pathway with the pleiotropic PPARgamma coactivator (PGC) from Tox21 10K library (AID 1224842). Also: nearly all actives have a fitted effect of over 15% in size. An outline of the steps:
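PGC/ERR reporter cells (NTP line) were seeded 2,000 per well, rested 6 h at 37 C/5% CO2, then pin-dosed with compounds in DMSO for 18 h at 37 C; luciferase read by One-Glo luminescence after 30 min at room temperature.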

Experiment [17] is described as follows: qHTS assay to identify small molecule antagonists of the estrogen related receptor (ERR) signaling pathway from Tox21 library (AID 1224848). Also: nearly all actives have a fitted effect of over 50% in size. Also: potency is read from the fitted curve at half-maximal effect. In outline: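 First, 2,000 ERR cells per well were plated and held 6 h at 37 C/5% CO2. Next, compounds in DMSO were pinned in and left 18 h at 37 C. Finally, ONE-Glo was added and luminescence read after 30 min at room temperature.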

Experiment [18] is described as follows: qHTS assay to identify small molecule agonists of the estrogen related receptor (ERR) signaling pathway from Tox21 library (AID 1224849; calls by dose curve; also: nearly all actives have a fitted effect of over 15% in size). The settings on record: ERR reporter cell line, ONE-Glo luciferase, 18 h. In outline: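 Luminescence readout (ONE-Glo, 30 min RT) after 18 h compound exposure at 37 C of NTP-supplied ERR reporter cells; cells were plated 6 h before compound addition by pin tool.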

Experiment [19] is described as follows: qHTS assay to identify small molecule agonists of the constitutive androstane receptor (CAR) signaling pathway - cell viability counter screen (AID 1224836). Also: nearly all actives have a fitted effect of over 45% in size. An outline of the steps:
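HepG2-CYP2B6-hCAR, 2500 cells/well, 4 h pre-incubation; cpd 15 conc + PK11195 0.75 uM final; 23 h, 37 C/5% CO2; CellTiter-Fluor, fluorescence.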

Molecules are shown by their SMILES. Where “and” joins values, the source holds several entries; their conditions need not be identical. Identical values can stand only once. Inconclusive results are not listed. Some structures have more than one record in an assay (separate samples or runs), and their calls can disagree. Calls of active or inactive are those of the source. Unless noted, calls follow the shape of the dose curve; as a rule, active = well fitted curve in the direction sought with a large enough effect in the repeat runs; inconclusive = weak or mixed curves; inactive = no such curve, though single readings can be large; an effect the other way counts as inactive or inconclusive.
% is scaled to controls: 0 for no effect and ±100 for the full control effect.

Nuclear receptor subfamily 1 group I member 3 (Homo sapiens), sequence (Q14994 whole entry, looked up): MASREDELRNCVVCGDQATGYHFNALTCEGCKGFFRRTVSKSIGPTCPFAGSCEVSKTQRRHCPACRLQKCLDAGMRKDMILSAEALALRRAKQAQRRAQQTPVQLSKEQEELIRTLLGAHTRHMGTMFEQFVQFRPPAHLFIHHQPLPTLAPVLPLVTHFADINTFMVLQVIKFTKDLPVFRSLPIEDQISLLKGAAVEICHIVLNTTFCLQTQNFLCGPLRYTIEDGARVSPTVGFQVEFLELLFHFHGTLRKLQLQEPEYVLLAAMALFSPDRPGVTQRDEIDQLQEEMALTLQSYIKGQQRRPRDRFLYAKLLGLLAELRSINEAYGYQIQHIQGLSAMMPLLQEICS
Luciferin 4-monooxygenase (Photinus pyralis), sequence (P08659 whole entry, looked up): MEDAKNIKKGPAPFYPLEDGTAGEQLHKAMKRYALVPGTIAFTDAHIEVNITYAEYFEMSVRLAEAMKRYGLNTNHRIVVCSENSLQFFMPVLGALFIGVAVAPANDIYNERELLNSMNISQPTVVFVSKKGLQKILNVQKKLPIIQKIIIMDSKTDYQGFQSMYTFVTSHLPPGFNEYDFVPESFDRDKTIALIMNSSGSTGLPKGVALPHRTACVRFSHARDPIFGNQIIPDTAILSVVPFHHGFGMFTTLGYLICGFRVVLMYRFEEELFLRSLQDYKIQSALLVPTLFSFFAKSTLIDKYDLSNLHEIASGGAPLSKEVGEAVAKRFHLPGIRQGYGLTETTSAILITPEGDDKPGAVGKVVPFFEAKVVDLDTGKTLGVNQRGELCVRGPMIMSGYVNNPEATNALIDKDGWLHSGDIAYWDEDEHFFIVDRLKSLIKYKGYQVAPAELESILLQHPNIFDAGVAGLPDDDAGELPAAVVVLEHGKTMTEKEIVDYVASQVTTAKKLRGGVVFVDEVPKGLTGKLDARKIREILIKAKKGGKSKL
Thyrotropin receptor (Homo sapiens), sequence (P16473 whole entry, looked up): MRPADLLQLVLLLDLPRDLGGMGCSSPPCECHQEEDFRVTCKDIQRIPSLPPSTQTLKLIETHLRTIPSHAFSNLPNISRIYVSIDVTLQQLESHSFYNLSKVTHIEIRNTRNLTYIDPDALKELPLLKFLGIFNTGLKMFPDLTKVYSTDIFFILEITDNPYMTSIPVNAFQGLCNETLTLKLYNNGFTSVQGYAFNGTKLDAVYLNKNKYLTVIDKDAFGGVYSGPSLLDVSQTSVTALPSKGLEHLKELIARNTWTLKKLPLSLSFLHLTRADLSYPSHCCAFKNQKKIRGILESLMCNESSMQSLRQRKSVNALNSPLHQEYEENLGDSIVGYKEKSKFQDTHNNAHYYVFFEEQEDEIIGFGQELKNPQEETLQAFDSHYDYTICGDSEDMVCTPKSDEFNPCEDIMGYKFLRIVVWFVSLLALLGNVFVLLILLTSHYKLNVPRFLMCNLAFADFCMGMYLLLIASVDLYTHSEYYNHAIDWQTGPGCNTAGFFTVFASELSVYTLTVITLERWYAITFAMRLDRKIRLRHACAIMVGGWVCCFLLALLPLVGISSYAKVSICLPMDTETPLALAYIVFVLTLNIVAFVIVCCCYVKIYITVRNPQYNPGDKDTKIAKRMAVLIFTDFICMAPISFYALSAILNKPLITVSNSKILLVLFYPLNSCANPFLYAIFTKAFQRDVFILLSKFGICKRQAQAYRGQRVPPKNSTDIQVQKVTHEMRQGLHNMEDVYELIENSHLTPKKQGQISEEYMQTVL

For the molecule `O=C(OCc1ccccc1)c1ccccc1O`, the Potency result in experiment [1], in experiment [3], in experiment [4], in experiment [5], in experiment [6] and in experiment [8] was “inactive” each time. The Potency result in experiment [9], in experiment [10] and in experiment [11] was “inactive” in each case. The Potency in experiment [2] is 17.7 µM (active) and 12.6 µM (active). The call in experiment [7] was inactive.

Consider `CN(C)C(=N)N=C(N)N`, for which the Potency entry in experiment [1], in experiment [3], in experiment [12], in experiment [13], in [4] and in [5] was “inactive” in each case. The Potency entry in experiment [14], in [8], in experiment [9], in experiment [10] and in [11] was “inactive” in each case. In experiment [7], the outcome was inactive.

For the molecule `Cc1ccc(C(=O)c2cc(O)c(O)c([N+](=O)[O-])c2)cc1`, the Potency in experiment [1] was 43.3 µM (active); in experiment [2], 63.3 µM (active) and 34.7 µM (active); in experiment [4] it was 43.3 µM (active) and inactive; in [15] it was 30.6 µM (active); in [17], 30.6 µM (active) and 26.6 µM (active). Moreover, the Potency entry in [12], in [16], in experiment [5], in [9], in [10] and in experiment [11] was “inactive” in each case. Also, the activity change, positive = activation in experiment [18] (at 42.5 µM (top of the series)) is -49.4% (inactive); in [18] (at 92.4 µM (top of the series)), -70.9% (inactive).

With `COc1ccccc1/C=C/C=O`, the Potency result in experiment [2], in experiment [3], in [4], in experiment [6], in [14] and in experiment [8] was “inactive” throughout. Moreover, the Potency entry in experiment [9] and in experiment [11] was “inactive” each time. For the same molecule, the Potency in [5] is 31.4 µM (active) and 54.5 µM (active). Besides, the molecule was called inactive in experiment [7].

Regarding `Cc1cccc(N(C)C(=S)Oc2ccc3ccccc3c2)c1`, the Potency result in experiment [1], in experiment [2], in [3], in [12], in experiment [4] and in [5] was “inactive” in each case. Also, the Potency result in experiment [6], in experiment [9], in [10] and in experiment [11] was “inactive” throughout. In addition, in [13], the Potency was 27.3 µM (active) and 26.6 µM (active). Further, in experiment [7], the result was inactive.

As to `Cc1[nH]c(=O)c(C#N)cc1-c1ccncc1`, the Potency entry in [1], in experiment [2], in experiment [3], in experiment [12], in experiment [13] and in [4] was “inactive” throughout. Further, the Potency result in experiment [8], in experiment [9], in experiment [10] and in [11] was “inactive” in each case. The result in experiment [7] was inactive.

For `O=P(O)(O)O`, the Potency entry in [1], in experiment [19], in [3], in [4], in experiment [5] and in [8] was “inactive” in each case. The Potency entry in [9], in [10] and in [11] was “inactive” throughout. Moreover, the molecule was called inactive in experiment [7].

For the molecule `O=C(c1ccccc1)c1ccc(O)cc1O`, the Potency in experiment [1] is 69.9 µM (active) and inactive; in [2], 89.4 µM (active); in experiment [13], 61.1 µM (active). In addition, the Potency entry in experiment [12], in experiment [4], in experiment [5], in experiment [6], in [14] and in experiment [8] was “inactive” in each case. The Potency result in [9], in experiment [10] and in [11] was “inactive” each time. The molecule was classed as inactive in [7].

As to `CN(C)CCC=C1c2ccccc2CCc2ccccc21`, the Potency in experiment [1] was 68.6 µM (active) and 48.6 µM (active) and inactive; in experiment [12], 48.6 µM (active); in experiment [4], 48.6 µM (active) and inactive; in experiment [8], 113 µM (active) and inactive; in experiment [9] it was “inactive and 43.6 µM (active)”. In addition, the Potency entry in experiment [2], in [13] and in [11] was “inactive” in each case. In addition, the molecule was classed as inactive in experiment [7].

`CC(C)CC(C)(O)C#CC(C)(O)CC(C)C` (stereo not given): the Potency result in experiment [1], in experiment [3], in experiment [12], in experiment [13], in [4] and in experiment [15] was “inactive” throughout. The Potency entry in [16], in experiment [5], in experiment [6], in experiment [17], in [9] and in [10] was “inactive” in each case. In addition, the Potency entry in experiment [11] was “inactive”. Also, the molecule was called inactive in [7]. In addition, the activity change, positive = activation in experiment [18] (at 92.4 µM (top of the series)) is -11.8% (inactive) and -19.1% (inactive).

As to `O=C(c1ccc(OCCN2CCCCC2)cc1)c1c(-c2ccc(O)cc2)sc2cc(O)ccc12`, the Potency was 30.7 µM (active) and 48.6 µM (active) and 18.8 µM (active) in experiment [1]; 24.4 µM (active) and 30.6 µM (active) in experiment [4]; 43.7 µM (active) and 49 µM (active) and inactive in experiment [6]; 54.9 µM (active) and inactive in experiment [9]; 19.5 µM (active) and 23.9 µM (active) in [10]. Besides, the Potency result in [12], in experiment [13] and in experiment [11] was “inactive” in each case. Besides, in experiment [7], the molecule was called inactive.
